For eight compounds, growth results are on record in PubChem BioAssay (NCI).

Structures are written as SMILES. About 83,000 compounds went through this panel and 20% of them were active in at least one assay; those are over-represented in the sample as a whole.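 Growth was measured after 48 h exposure to one concentration of compound in 96-well plates. Values under 10 count as active.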 Unmarked numbers belong to inactive results. Calls of active or inactive are those of the source.

Common to all, as to test: NCI-60 one-dose screen, 48 h (100 = growth as untreated, 0 = no growth, -100 = all killed)
Details in all cases: 10 µM unless noted

In assay [1] the test system is HCT-15 colon.
In assay [2] the test system is HT29 colon.
In assay [3] the test system is SNB-75 CNS.
For assay [4], the system named is U251 CNS.
Assay [5] relates to SK-MEL-5 melanoma.
Assay [6] has as its system UACC-62 melanoma.
The test system of assay [7] is LOX IMVI melanoma.
The test system of assay [8] is SK-MEL-28 melanoma.
Assay [9] deals with SK-MEL-2 melanoma.
Assay [10] deals with EKVX NSCLC.
The subject of assay [11] is SN12C renal.
Assay [12] has as its system UO-31 renal.
In assay [13] the test system is TK-10 renal.
The subject of assay [14] is ACHN renal.
In assay [15] the test system is CAKI-1 renal.
The subject of assay [16] is A498 renal.
In assay [17] the test system is CCRF-CEM leukemia.
For assay [18], the system named is MOLT-4 leukemia.
For assay [19], the system named is PC-3 prostate.
Assay [20] has as its system SNB-19 CNS.

Take `COc1ccc(C(=O)COc2ccc(/C=C3\Oc4ccc(Cl)cc4C3=O)cc2)cc1`: the growth in assay [1] is 103%; in [2], 109%; in assay [3], 88.8%; in assay [4] it was 96.7%; in assay [5], 78.8%; in assay [6], 83.6%. Also, the growth in assay [7] is 92%; in assay [8], 79.9%; in [9], 71.1%; in [10] it was 86.8%; in [11] it was 103%; in [12] it was 83.4%. Moreover, the growth is 105% in assay [13]; 109% in assay [14]; 98.1% in [15]; 109% in assay [16]; 122% in assay [17]; -17.8% (active) in assay [18].

As to `O=[N+]([O-])c1c(F)cccc1Nc1cccc(F)c1`, the growth in assay [1] is 104%; in assay [2], 97.5%; in assay [3], 81.6%; in assay [4], 105%; in assay [19] it was 103%; in assay [5], 101%. Moreover, the growth in assay [7] is 102%; in assay [8] it was 118%; in assay [9], 103%; in assay [10], 103%; in [12], 78.3%; in [13] it was 113%. The growth in assay [14] is 101%; in assay [15], 101%; in assay [16] it was 80.8%; in assay [18], 93.8%.

As to `O=C(Nc1cccc2c1C(=O)c1cccc(Nc3cccc4c3C(=O)c3cccc(NC(=O)c5ccccc5)c3C4=O)c1C2=O)c1ccccc1`, the growth in assay [1] was 110%; in assay [2], 124%; in [3] it was 92.8%; in [4], 109%; in assay [19], 87.2%; in assay [5], 112%. For the same compound, the growth is 98.1% in assay [7]; 118% in assay [8]; 109% in [9]; 125% in assay [10]; 86.3% in [12]; 108% in assay [13]. Besides, the growth in assay [14] was 104%; in assay [15], 99.1%; in assay [16] it was 121%; in assay [17], 89.5%; in [18], 104%.

In the case of `C=C1C(=O)O[C@H]2[C@H]1CC/C(Cn1cc(Cn3ccc4cc(Cl)ccc43)nn1)=C\CC[C@@]1(C)O[C@@H]21`, the growth in assay [1] was -47.1% (active); in [2] it was -43.3% (active); in [20], 53.5%; in assay [4] it was 28.9%; in assay [19] it was 6.92% (active); in assay [5], 46.9%. Also, the growth is 5.99% (active) in [6]; -89.5% (active) in assay [7]; -13.3% (active) in assay [8]; 18.1% in assay [9]; 42.4% in assay [10]; 19.4% in assay [11]. Further, the growth in assay [12] is -100% (active); in assay [13], -24.7% (active); in assay [14], -97.8% (active); in assay [15] it was 3.92% (active); in assay [16], 45%; in assay [17], -27.1% (active). Moreover, in assay [18], the growth was -22.1% (active).

As to `CCCCNP1(NCCCC)=NP(NCCCC)(NCCCC)=NP(NCCCC)(NCCCC)=NP(NCCCC)(NCCCC)=N1`, the growth in assay [1] was 99.3%; in assay [2], 11.9%; in assay [3], 8.44% (active); in assay [4] it was 11%; in assay [19], -6.45% (active); in [5], -93.8% (active). Besides, the growth is 20.3% in [6]; 37.4% in [8]; -23.1% (active) in assay [9]; -17.2% (active) in assay [10]; 20.1% in assay [11]; 37.6% in assay [12]. Besides, the growth in [13] is 13.6%; in assay [14] it was 33.9%; in assay [15], 64.4%; in [16], 4.56% (active); in assay [17], -16.8% (active); in [18] it was -38.5% (active).

With `NS(=O)(=O)c1ccc(-n2ncc3c(=O)[nH]c(CN4CCN(c5cc6c(cc5F)c(=O)c(C(=O)O)cn6C5CC5)CC4)nc32)cc1`, the growth in assay [1] is 89.7%; in assay [2], 101%; in assay [20], 94.9%; in assay [4], 102%; in assay [19], 82.5%; in assay [5], 96.7%. In addition, the growth in [6] was 74%; in assay [7] it was 97.2%; in assay [8], 93.5%; in assay [9], 106%; in assay [10] it was 92.6%; in assay [11], 95%. Further, the growth in assay [12] was 70%; in [13], 119%; in [14], 94%; in assay [15] it was 89.2%; in assay [16] it was 102%; in assay [17], 93.4%. In addition, the growth in [18] was 97%.

Take `Nc1c(C(=O)Nc2cccc3c2OCCO3)sc2nc3c(cc12)C(=O)CCC3`: the growth in assay [1] was 30.1%; in [2] it was 13.5%; in [20], 33.3%; in [4], 33%; in assay [19] it was 33.9%; in assay [5], 24%. The growth in [6] was 23.5%; in assay [7], 41.8%; in [8] it was 60%; in assay [9], 64.9%; in assay [10], 24.7%; in assay [11], 41.3%. The growth is 53% in assay [12]; 73.3% in assay [13]; 55.4% in assay [14]; 47.6% in assay [15]; -1.97% (active) in assay [16]; 16.5% in assay [17]. For the same compound, the growth in assay [18] is 57.6%.

As to `CC[C@H](CO)Nc1nc(NCc2ccccc2)n2ncc(C(C)C)c2n1`, the growth is 2.45% (active) in assay [1]; 3.07% (active) in [2]; -73.4% (active) in assay [3]; 5.23% (active) in [4]; -17.6% (active) in assay [5]; -41.8% (active) in [6]. The growth in assay [7] was 4.45% (active); in assay [8] it was -16.9% (active); in [9], 11.1%; in assay [10] it was 0.263% (active); in [11] it was 17.1%; in [12] it was 10%. In addition, the growth was 15.6% in assay [13]; 4.26% (active) in [14]; 9.58% (active) in assay [15]; -21% (active) in assay [16]; -0.868% (active) in assay [17]; -12.9% (active) in [18].
